Common to all, as to assay: DAPPL (digital affinity profiling via proximity ligation, sequencing); 10 mM Tris-HCl pH 7.5, 50 mM NaCl, 1 mM DTT, 4% glycerol, room temperature, 30 min; GST-TFs on glutathione beads, 16-mer random dsDNA library, 0.1% formaldehyde crosslink after washing; high values mean tight binding
What all share (conditions): protein: recombinant; tags: N-terminal GST; dsDNA, one strand shown

For one assay, the target named is T1, ERF (Homo sapiens, UniProt P50548 1-548).
T1 sequence: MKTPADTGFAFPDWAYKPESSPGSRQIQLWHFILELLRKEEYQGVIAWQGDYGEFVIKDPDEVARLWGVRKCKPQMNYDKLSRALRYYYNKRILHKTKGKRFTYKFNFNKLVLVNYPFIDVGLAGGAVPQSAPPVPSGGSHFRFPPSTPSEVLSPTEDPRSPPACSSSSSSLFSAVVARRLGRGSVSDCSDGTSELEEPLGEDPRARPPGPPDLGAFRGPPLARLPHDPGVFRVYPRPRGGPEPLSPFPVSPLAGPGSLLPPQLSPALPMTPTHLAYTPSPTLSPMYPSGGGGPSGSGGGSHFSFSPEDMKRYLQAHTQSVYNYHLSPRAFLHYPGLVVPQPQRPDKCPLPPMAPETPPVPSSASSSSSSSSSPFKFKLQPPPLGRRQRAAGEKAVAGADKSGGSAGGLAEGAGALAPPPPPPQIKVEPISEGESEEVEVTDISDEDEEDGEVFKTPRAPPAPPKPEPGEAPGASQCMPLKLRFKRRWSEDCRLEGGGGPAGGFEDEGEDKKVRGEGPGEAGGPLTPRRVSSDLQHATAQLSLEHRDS
The essentials:
(§1)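 Human transcription factors carrying a GST fusion were produced in yeast, bound to glutathione beads, tagged with DNA barcodes and pooled together with a tag-only sample. Each pool was held with 200 nmole of a random double-stranded 16-mer DNA library in Tris/NaCl/DTT/glycerol buffer for 30 min at room temperature, then washed, crosslinked in 0.1% formaldehyde, proximity-ligated with BsaI/T4 ligase (1 h, 37 °C), PCR-amplified and sequenced on an Illumina NextSeq500. Binding signal is the read frequency of each hexamer for a given factor divided by its frequency in the tag-only sample.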

In the next assay the target is T2, ETV3L (Homo sapiens, UniProt Q6ZN32 1-361).
T2 sequence: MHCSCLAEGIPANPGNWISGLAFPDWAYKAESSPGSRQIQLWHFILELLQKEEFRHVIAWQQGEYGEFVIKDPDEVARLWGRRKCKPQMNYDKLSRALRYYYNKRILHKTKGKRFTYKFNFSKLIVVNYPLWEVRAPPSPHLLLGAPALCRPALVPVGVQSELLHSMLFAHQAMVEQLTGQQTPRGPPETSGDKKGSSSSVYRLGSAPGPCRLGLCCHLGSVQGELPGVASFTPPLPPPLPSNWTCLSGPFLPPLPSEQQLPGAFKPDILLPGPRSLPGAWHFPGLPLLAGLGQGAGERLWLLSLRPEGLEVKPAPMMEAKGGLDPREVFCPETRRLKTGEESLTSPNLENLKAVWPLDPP
The essentials:
as §1

The target in another assay is T3, ETS2 (Homo sapiens, UniProt P15036 1-469).
T3 sequence: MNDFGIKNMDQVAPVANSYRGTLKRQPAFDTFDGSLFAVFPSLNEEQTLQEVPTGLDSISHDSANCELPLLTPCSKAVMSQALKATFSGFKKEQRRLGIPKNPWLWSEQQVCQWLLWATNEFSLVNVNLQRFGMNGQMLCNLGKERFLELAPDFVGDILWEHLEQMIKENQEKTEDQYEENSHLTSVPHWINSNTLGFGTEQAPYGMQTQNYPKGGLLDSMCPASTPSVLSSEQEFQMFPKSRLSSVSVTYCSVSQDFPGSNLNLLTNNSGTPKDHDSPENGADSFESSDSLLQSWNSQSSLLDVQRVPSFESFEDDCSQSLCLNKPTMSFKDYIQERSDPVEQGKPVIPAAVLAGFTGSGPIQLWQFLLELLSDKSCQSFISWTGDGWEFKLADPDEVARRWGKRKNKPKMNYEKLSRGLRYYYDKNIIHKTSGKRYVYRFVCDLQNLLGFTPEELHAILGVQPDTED
The method, boiled down:
as §1

The target of a further assay is T4, SPDEF (Homo sapiens, UniProt O95238 1-335).
T4 sequence: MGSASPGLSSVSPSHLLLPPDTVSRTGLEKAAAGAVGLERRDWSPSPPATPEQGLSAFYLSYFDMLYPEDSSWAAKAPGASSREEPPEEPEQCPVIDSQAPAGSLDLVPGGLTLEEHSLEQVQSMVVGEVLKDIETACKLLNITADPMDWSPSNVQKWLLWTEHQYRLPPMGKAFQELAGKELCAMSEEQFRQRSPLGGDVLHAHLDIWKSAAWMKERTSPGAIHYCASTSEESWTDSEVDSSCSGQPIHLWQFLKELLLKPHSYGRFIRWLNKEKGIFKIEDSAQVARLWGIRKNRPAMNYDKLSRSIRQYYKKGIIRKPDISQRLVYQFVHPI
The method, boiled down:
as §1

The target of a further assay is T5, ETV7 (Homo sapiens, UniProt Q9Y603 1-341).
T5 sequence: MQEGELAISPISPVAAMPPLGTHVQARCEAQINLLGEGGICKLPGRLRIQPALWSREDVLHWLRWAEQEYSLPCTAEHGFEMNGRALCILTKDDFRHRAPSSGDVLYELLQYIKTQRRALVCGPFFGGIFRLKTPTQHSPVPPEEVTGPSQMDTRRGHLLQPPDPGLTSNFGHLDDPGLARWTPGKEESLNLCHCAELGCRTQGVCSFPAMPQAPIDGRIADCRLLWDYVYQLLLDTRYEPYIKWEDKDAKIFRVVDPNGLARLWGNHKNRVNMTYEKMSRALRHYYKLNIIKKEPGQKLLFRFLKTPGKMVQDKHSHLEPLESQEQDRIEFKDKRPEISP
The essentials:
as §1

A further assay deals with T6, ELF5 (Homo sapiens, UniProt Q9UKW6-2 1-255).
T6 sequence: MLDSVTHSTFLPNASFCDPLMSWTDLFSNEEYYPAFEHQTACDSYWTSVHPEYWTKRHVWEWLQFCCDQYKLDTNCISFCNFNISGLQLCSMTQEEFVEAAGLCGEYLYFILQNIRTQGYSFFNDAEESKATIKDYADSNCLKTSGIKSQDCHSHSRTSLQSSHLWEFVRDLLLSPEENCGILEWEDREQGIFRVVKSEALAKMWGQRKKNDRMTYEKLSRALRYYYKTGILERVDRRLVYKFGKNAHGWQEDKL
The method, boiled down:
as §1

A further assay addresses T7, ETV3 (Homo sapiens, UniProt P41162-2 1-143).
T7 sequence: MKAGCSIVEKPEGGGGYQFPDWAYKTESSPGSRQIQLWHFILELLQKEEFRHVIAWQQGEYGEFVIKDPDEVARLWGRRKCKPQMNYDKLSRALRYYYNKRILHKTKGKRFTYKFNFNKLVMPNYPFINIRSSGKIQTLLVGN
The method, boiled down:
as §1

A further assay deals with ETV6 (Homo sapiens, UniProt P41212 1-452). The essentials: as §1
ETV6, sequence (P41212 whole entry): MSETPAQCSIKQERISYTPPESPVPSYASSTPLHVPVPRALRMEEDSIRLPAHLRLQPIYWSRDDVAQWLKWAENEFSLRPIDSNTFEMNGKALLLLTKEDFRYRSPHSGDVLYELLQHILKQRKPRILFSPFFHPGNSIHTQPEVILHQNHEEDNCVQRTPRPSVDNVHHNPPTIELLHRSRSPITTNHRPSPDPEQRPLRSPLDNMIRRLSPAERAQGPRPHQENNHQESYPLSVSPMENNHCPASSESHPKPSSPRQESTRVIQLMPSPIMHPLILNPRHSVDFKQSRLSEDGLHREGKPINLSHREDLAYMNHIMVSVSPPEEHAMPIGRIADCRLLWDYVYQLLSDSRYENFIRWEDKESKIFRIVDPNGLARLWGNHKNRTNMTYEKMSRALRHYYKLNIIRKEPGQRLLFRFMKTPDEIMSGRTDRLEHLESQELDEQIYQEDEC

GCTCTA: the binding signal with ERF is 1.27 fold enrichment (6-mer frequency, TF over GST control); with ETV3L, 1.24 fold enrichment (6-mer frequency, TF over GST control); with ETS2, 1.16 fold enrichment (6-mer frequency, TF over GST control); with SPDEF it was 1.15 fold enrichment (6-mer frequency, TF over GST control); with ETV7, 1.19 fold enrichment (6-mer frequency, TF over GST control); with ELF5 it was 1.14 fold enrichment (6-mer frequency, TF over GST control). Besides, the binding signal is 1.1 fold enrichment (6-mer frequency, TF over GST control) with ETV3 and 1.09 fold enrichment (6-mer frequency, TF over GST control) with ETV6.

For the sequence ACATGC, the binding signal with ERF is 1.37 fold enrichment (6-mer frequency, TF over GST control); with ETV3L it was 1.26 fold enrichment (6-mer frequency, TF over GST control); with ETS2, 1.25 fold enrichment (6-mer frequency, TF over GST control); with SPDEF, 1.24 fold enrichment (6-mer frequency, TF over GST control); with ETV7 it was 1.23 fold enrichment (6-mer frequency, TF over GST control); with ELF5, 1.23 fold enrichment (6-mer frequency, TF over GST control). Besides, the binding signal with ETV3 is 1.22 fold enrichment (6-mer frequency, TF over GST control); in the assay with ETV6, 1.45 fold enrichment (6-mer frequency, TF over GST control).

On to CTACAT, for which the binding signal is 1.66 fold enrichment (6-mer frequency, TF over GST control) with ERF; 1.41 fold enrichment (6-mer frequency, TF over GST control) with ETV3L; 1.43 fold enrichment (6-mer frequency, TF over GST control) with ETS2; 1.5 fold enrichment (6-mer frequency, TF over GST control) in the assay with SPDEF; 1.32 fold enrichment (6-mer frequency, TF over GST control) with ETV7; 1.53 fold enrichment (6-mer frequency, TF over GST control) with ELF5. The binding signal is 1.44 fold enrichment (6-mer frequency, TF over GST control) in the assay with ETV3 and 1.43 fold enrichment (6-mer frequency, TF over GST control) with ETV6.

On to TCCGAA, for which the binding signal with ERF is 1.36 fold enrichment (6-mer frequency, TF over GST control); with ETV3L, 1.32 fold enrichment (6-mer frequency, TF over GST control); with ETS2 it was 1.23 fold enrichment (6-mer frequency, TF over GST control); with SPDEF, 1.29 fold enrichment (6-mer frequency, TF over GST control); with ETV7, 1.25 fold enrichment (6-mer frequency, TF over GST control); with ELF5, 1.25 fold enrichment (6-mer frequency, TF over GST control). In addition, the binding signal was 1.15 fold enrichment (6-mer frequency, TF over GST control) with ETV3 and 1.37 fold enrichment (6-mer frequency, TF over GST control) with ETV6.

Consider GATTCA, for which the binding signal was 1.06 fold enrichment (6-mer frequency, TF over GST control) with ERF; 1.19 fold enrichment (6-mer frequency, TF over GST control) with ETV3L; 1.18 fold enrichment (6-mer frequency, TF over GST control) in the assay with ETS2; 1.12 fold enrichment (6-mer frequency, TF over GST control) in the assay with SPDEF; 1.09 fold enrichment (6-mer frequency, TF over GST control) with ETV7; 1.05 fold enrichment (6-mer frequency, TF over GST control) with ELF5. The binding signal with ETV3 was 1.2 fold enrichment (6-mer frequency, TF over GST control); with ETV6 it was 1.13 fold enrichment (6-mer frequency, TF over GST control).

As to CTCTCA, the binding signal with ERF is 1.5 fold enrichment (6-mer frequency, TF over GST control); with ETV3L, 1.39 fold enrichment (6-mer frequency, TF over GST control); with ETS2, 1.42 fold enrichment (6-mer frequency, TF over GST control); with SPDEF, 1.32 fold enrichment (6-mer frequency, TF over GST control); in the assay with ETV7, 1.11 fold enrichment (6-mer frequency, TF over GST control); in the assay with ELF5 it was 1.28 fold enrichment (6-mer frequency, TF over GST control). The binding signal in the assay with ETV3 is 1.43 fold enrichment (6-mer frequency, TF over GST control); with ETV6, 1.36 fold enrichment (6-mer frequency, TF over GST control).

ATAACC: the binding signal with ERF was 1.08 fold enrichment (6-mer frequency, TF over GST control); with ETV3L it was 1.18 fold enrichment (6-mer frequency, TF over GST control); with ETS2 it was 1.21 fold enrichment (6-mer frequency, TF over GST control); with SPDEF it was 1.22 fold enrichment (6-mer frequency, TF over GST control); with ETV7, 1.25 fold enrichment (6-mer frequency, TF over GST control); with ELF5 it was 1.16 fold enrichment (6-mer frequency, TF over GST control). The binding signal with ETV3 is 1.15 fold enrichment (6-mer frequency, TF over GST control); with ETV6, 1.17 fold enrichment (6-mer frequency, TF over GST control).

As to AGTATT, the binding signal in the assay with ERF was 1.3 fold enrichment (6-mer frequency, TF over GST control); with ETV3L it was 1.22 fold enrichment (6-mer frequency, TF over GST control); with ETS2 it was 1.17 fold enrichment (6-mer frequency, TF over GST control); in the assay with SPDEF it was 1.05 fold enrichment (6-mer frequency, TF over GST control); in the assay with ETV7, 1.3 fold enrichment (6-mer frequency, TF over GST control); in the assay with ELF5, 1.27 fold enrichment (6-mer frequency, TF over GST control). The binding signal with ETV3 is 1.19 fold enrichment (6-mer frequency, TF over GST control); in the assay with ETV6, 1.32 fold enrichment (6-mer frequency, TF over GST control).

Source of the values: paper PMC7862700, “An all-to-all approach to the identification of sequence-specific readers for epigenetic DNA modifications on cytosine”.
